Reference: PubChem BioAssay AID1578 (Sanford-Burnham Center for Chemical Genomics, 2009)
Screen size: about 290,000 compounds; about 3,000 (1%) were called active. Cut-off read from the data, not from the text of the source: active = inhibition mostly above about 36% (no sharp cut-off); inactive = mostly below about 34%. For the sample, actives were picked, then their nearest neighbours and some compounds at random.

Assay: NOD1 signaling inhibitors, primary screen, cell-based, luminescence, uHTS (AID 1578);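 note: HEK-293T reporter cells stimulated with the NOD1 agonist gamma-tri-DAP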
Conditions: NOD1-driven NF-kB luciferase reporter cells, at 4 µM, stronger effect = higher value

Compound	inhibition
COc1ccc(NC(=O)Nc2nnc(-c3ccco3)s2)cc1	-7.3% (inactive)
O=C(Nc1cccc(-c2nnc(-c3ccccc3)o2)c1)C1CC1	2.9% (inactive)
O=Cc1[nH]c2ccccc2c1N(C(=O)CCl)c1ccc([N+](=O)[O-])cc1	19.2% (inactive)
CCSc1nc2ccc(OC)cc2cc1C#N	-45.3% (inactive)
Cc1ccccc1CN1CCC(n2nccc2NC(=O)c2cccnc2)CC1	-23.7% (inactive)
COc1ccc(Cc2nnc(SCC(=O)NC3CCCC3)o2)cc1	71.8% (active)
O=C(/C=C/c1ccccc1)NC1CCS(=O)(=O)C1 (configuration not stated)	-20% (inactive)
O=C(O)c1ccc(C=C(c2nc3ccccc3s2)c2nc3ccccc3s2)cc1	63.5% (active)
Cc1cc(-c2onc3ccc(Cl)cc23)ccc1O	52.9% (active)
COc1ccc(S(=O)(=O)n2c([N+](=O)[O-])cnc2C)cc1OC	-2.3% (inactive)
CCCCN1CN(Cc2ccccc2)CNC1=S	-16.8% (inactive)
COc1ccc(CCn2ccc(O)c(Cc3ccc(Cl)cc3Cl)c2=O)cc1OC	-2.8% (inactive)
CNC(=O)Nc1cccc(C(F)(F)F)c1	-23% (inactive)
Cc1cc(C)n(C(=O)CCCCCCCC(=O)n2nc(C)cc2C)n1	-26.9% (inactive)
COc1ccc(OC)c(N/C=C/C(=O)c2ccccc2)c1	62.5% (active)
COc1ccc(C=O)cc1OC(=O)N1CCOCC1	-9.3% (inactive)
CCCn1c(=S)[nH]c2ccccc2c1=O	-14.5% (inactive)
CC(C)NC(=O)CC(=O)N/N=C\c1ccccc1C(=O)O	-33.7% (inactive)
Clc1nc(Oc2ccccc2)nc(-c2cn(-c3ccccc3)c3ccccc23)n1	-9.4% (inactive)
CSc1ccc(Cl)c(C(=O)OCC(=O)N(C)CCC#N)c1	-28.1% (inactive)
Cc1cc2oc(=O)sc2cc1NS(=O)(=O)c1cccc2cccnc12	-17.4% (inactive)
CN(C)c1ccc(/C=C/c2ccc3ccccc3n2)cc1	59.1% (active)
COc1ccc(CNC(=O)c2ccc(CS(=O)(=O)Cc3ccccc3F)o2)cc1	6% (inactive)
CC1Sc2ccc(S(=O)(=O)N3CCC(C(=O)Nc4cccc(Cl)c4)CC3)cc2NC1=O (configuration not stated)	7.5% (inactive)
CN(C)C(=O)c1cc(F)ccc1Sc1cc(Cl)ccc1Cl	-6.9% (inactive)

Compound	inhibition
O=c1c(Cc2ccccc2)c(O)ccn1C1CCCCCCC1	-38.2% (inactive)
N#Cc1ccc(-c2nc3ccccc3nc2-c2ccccc2)cc1C#N	1.3% (inactive)
Cn1c(-c2ccccc2)cnc1SCC(N)=O	0.4% (inactive)
O=C(O)c1ccc(-n2cc(-c3cc4ccccc4oc3=O)[nH]c2=S)cc1	-7.2% (inactive)
Cc1c(/C=N/NC(N)=O)c2ccccn2c1C(=O)c1ccc(F)cc1	15.7% (inactive)
CC(CC(=O)Nc1ccc(S(=O)(=O)Nc2ncccn2)cc1)c1ccccc1 (configuration not stated)	-22.5% (inactive)
CN1CCN(C(=O)N2CCNC2=O)CC1	-22% (inactive)
Cc1ccc(CS(=O)(=O)CCC(=O)NCCC(C)C)cc1	-16.6% (inactive)
N#CN=C(c1ccccc1)c1ccccc1	-20.8% (inactive)
C/C(=N\NC(=O)c1ccccn1)c1ccc(C(=O)O)s1	6.8% (inactive)
COc1cc(C2NC(=S)NC(C)=C2C(=O)Nc2ccc(C)cc2)ccc1O (configuration not stated)	-50% (inactive)
CCN1C(=O)N(CC)C2NC(=S)NC21 (configuration not stated)	8.6% (inactive)
CC(=O)N(C(C)=O)S(=O)(=O)c1ccc(N=NN2CCOCC2)cc1	-25.7% (inactive)
CCS(=O)(=O)CCSc1nc2ccccc2s1	-2.7% (inactive)
CCC/C(O)=C1\C(=O)CCCC1=NCCc1c(C)[nH]c2ccc(OC)cc12	65.4% (active)
CCCNC(=O)c1ccc(S(=O)(=O)c2ccc(OC)cc2)c([N+](=O)[O-])c1	63.9% (active)
COc1cccc(C2CC(c3cccs3)=NN2S(C)(=O)=O)c1 (configuration not stated)	47.7% (active)
CCOc1cc(/C=N/NC(=O)CSc2cccc3cccnc23)ccc1O	-32.2% (inactive)
COC(=O)[C@@]1(Cc2ccccc2)[C@@H]2C(=CC(=O)[C@H]2CC(=O)C(=O)N(C)C)CN1C(=O)c1ccccc1	47.7% (inactive)
Cc1nn(C)c(C(=O)Nc2ccc(Br)cc2F)c1Br	46% (inactive)
Nc1c(Cl)ncnc1N/N=C/c1ccc2ccccc2n1	109% (active)
Cc1c(C(=O)NCCSCc2cccc(C(F)(F)F)c2)cnn1-c1ccc(F)cc1	-3.5% (inactive)
COc1ccc(OCC(=O)Nc2ccc(S(=O)(=O)N3CCCCCC3)cc2)cc1	-7.8% (inactive)
COc1ccccc1CNC(=O)COC(=O)CNS(=O)(=O)c1ccc(C)cc1	-3% (inactive)
CCn1cc([N+](=O)[O-])c(C(=O)Nc2nc(-c3ccc(C)c(C)c3)c(C)s2)n1	-63.4% (inactive)

Compound	inhibition
CCN(CC)CCNC(CC(=O)Nc1ccc(Cl)cc1Cl)C(=O)O (configuration not stated)	-7% (inactive)
COc1ccc(S(=O)Cc2ccc(C(=O)NCc3cccc(OC)c3)o2)cc1 (configuration not stated)	-16.8% (inactive)
O=c1c2ccccc2nc2n1CCS2	-2.5% (inactive)
Cc1ccc(CNC(=O)C2CCC(=O)N2Cc2ccc(C)cc2)cc1 (configuration not stated)	0.2% (inactive)
COC(=O)c1sc(NC(=O)CSc2nc3cccnc3n2C)nc1C	-10.6% (inactive)
Cc1c(C(C)C)c(=O)n(-c2ccc(S(=O)(=O)NC3CC3)cc2)n1C	-14.8% (inactive)
Cc1nc2sc(C(=O)c3ccccc3)c(N)c2c(C)c1C	27.9% (inactive)
COc1cccc(-c2nc(C(=O)NCC3CCCO3)cc3c2[nH]c2ccccc23)c1 (configuration not stated)	51.4% (inactive)
Cc1ccc(S(=O)(=O)CCc2nnc(NC(=O)C3CCCCC3)s2)cc1	1.5% (inactive)
O=[N+]([O-])C(=c1ccc2c(c1)N1C3=C(CCCC3)CC3CCCCC31N=2)[N+](=O)[O-] (configuration not stated)	0.7% (inactive)
O=C(Nc1ccc2c(c1)nc1n2CCN(Cc2ccccc2)C1)c1cccs1	89.9% (active)
COCCn1nnnc1CN(Cc1cc2cc(OC)c(OC)cc2[nH]c1=O)C1CCCC1	-13.9% (inactive)
Cc1sc2nc[nH]c(=S)c2c1-c1ccccc1	99.2% (active)
COc1cc([N+](=O)[O-])ccc1NC(=S)NNC(=O)c1ccc2c(c1)OCO2	15.2% (inactive)
CN1Cc2c(N3CCOCC3)nc3sc(C#N)c(N)c3c2CC1(C)C	-1.3% (inactive)
CC(C)(C)c1ccc(NC(=O)COc2ccc(-n3ccnc3)cc2)cc1	74.6% (active)
COc1ccccc1NS(=O)(=O)c1cc(NC(=O)c2ccc3ccccc3n2)ccc1Cl	-24.5% (inactive)
COc1ccc(/C=N/Nc2nnc(Cc3ccc(OC)c(OC)c3)c(=O)[nH]2)cc1OC	4.2% (inactive)
Cc1cc(C)c(C(=O)NC2CCCc3c2cnn3-c2cccc(C)c2C)o1 (configuration not stated)	-10.7% (inactive)
Cc1ccsc1/C=N/Nc1ccc(C(=O)O)cc1	-2.3% (inactive)
CCn1c(=O)n(CC)c2cc(N3CCCC3)c(NC(=O)c3c(F)cccc3F)cc21	-5.8% (inactive)
COc1ccc(CN2CCCC(C(=O)c3ccc(Cl)cc3)C2)cc1Cn1cccn1 (configuration not stated)	-12.4% (inactive)
CN(C)C(CNc1ncccn1)c1ccccc1 (configuration not stated)	-14.6% (inactive)
Cn1ccnc1C(=O)c1ccc(N)cc1	-32.6% (inactive)
Cc1ccccc1C1C(=O)c2ccccc2C1=O	-39.1% (inactive)

Compound	inhibition
Cc1ccc(NC(=O)COc2ncnc3cc([N+](=O)[O-])ccc23)cc1S(=O)(=O)N1CCOCC1	-14.7% (inactive)
Cc1ccccc1NC(=O)C(=Cc1ccc(C(=O)O)cc1)C(=O)Nc1ccccc1C	39.4% (active)
CC(C)(C)C(=O)NC(NC(=S)Nc1sc2c(c1C#N)CCCC2)C(Cl)(Cl)Cl (configuration not stated)	46.4% (inactive)
CN1CCN(C(=S)c2ccc(Cl)cc2)CC1	1.9% (inactive)
NNC(=O)c1cccc(COc2ccc3c(c2)CCC3)c1	62.3% (inactive)
CCCCCCCN1C2=NCCN2c2ccccc21	35.9% (active)
COc1ccc(NC(=O)c2cc(-c3cc(OC)c(OC)c(OC)c3)nc3ccccc23)cc1OC	43.8% (inactive)
Cc1oc(-c2cccc(F)c2)nc1CN1CCCCC1CCn1cccn1 (configuration not stated)	-32% (inactive)
CCc1ccc(NC(=O)CSc2nnc(-c3n[nH]c4ccccc34)n2-c2ccccc2)cc1	6% (inactive)
Cc1c(Cl)cccc1NC(=O)Nc1ccccc1C(N)=O	-30% (inactive)
O=C(CNc1ccc2ccccc2c1)N/N=C/c1ccc([N+](=O)[O-])o1	-5% (inactive)
CCCC(c1nnnn1C(C)(C)C)N1CCN(c2ccccc2)CC1 (configuration not stated)	-12.7% (inactive)
CN1C/C(=C/c2cccnc2)C(=O)/C(=C/c2cccnc2)C1	37% (inactive)
CN(C)S(=O)(=O)Oc1ccccc1C(=O)Nc1cccc(C(F)(F)F)c1	-19.2% (inactive)
CC(=O)c1cc2c(cc1NC(=O)CCCC(=O)O)OCO2	-9.2% (inactive)
COc1ccc(NC(=O)CN2CCN(c3c(C)cccc3C)CC2)cc1	-8.8% (inactive)
CCN(CC)C(=O)c1ccc(Nc2nnc(-c3ccc(O)cc3)c3ccccc23)cc1	72.7% (active)
CNC(=O)COC(=O)[C@@H](Nc1ccc(S(=O)(=O)N2CCOCC2)cc1[N+](=O)[O-])C(C)C	-8.1% (inactive)
COc1ccccc1N(C(=O)c1snc(C(N)=O)c1N)C(C(=O)NC1CCCC1)c1ccc(N(C)C)cc1 (configuration not stated)	-3% (inactive)
CCn1ncc(Br)c1C(=O)Nc1sc2c(c1C(N)=O)CCC2	77.1% (active)
CC(=O)Nc1ccc(NC(=O)CSc2nc3nc(-c4cccs4)cc(C(F)(F)F)c3c(=O)[nH]2)cc1	-6.3% (inactive)
COc1ccc(/C=C/C(=O)N2CCN(c3ccccn3)CC2)cc1	-37.3% (inactive)
